This is part of a sample that, as a whole, favours compounds with a hit. Of some 83,000 tested, about 20% had one in any assay.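 Treatment: one concentration, 48 hours, 96-well format. Scoring: percent growth, with anything below 10 considered active.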 The source made the active and inactive calls.

The experiment deals with OVCAR-4 ovarian. The experiment is described as follows: NCI-60 one-dose screen, 48 h (100 = growth as untreated, 0 = no growth, -100 = all killed). The conditions noted are these: 10 µM unless noted.
On to `O=C(Nc1ccc(-n2cc(-c3ccncc3)c(-c3ccc(Cl)c(O)c3)n2)cc1)c1cc(C(F)(F)F)cc(C(F)(F)F)c1`, for which the growth was 70% (inactive). For `COc1ccc(C2CC(=O)c3c(O)cc(OC4OC(COC5OC(C)C(O)C(O)C5O)C(O)C(O)C4O)cc3O2)cc1O` (centres undefined), the growth was 103% (inactive). Consider `O=C(NCCNCCO)c1cc([N+](=O)[O-])cc([N+](=O)[O-])c1O`, for which the growth was 108% (inactive). Consider `O=Nc1ccc(O)c2ccccc12`, for which the growth is -96.5% (active). On to `CC(=O)N1CCN(CCNC(=O)n2cc(-c3ccncc3)c(-c3ccc(O)c(Cl)c3)n2)CC1`, for which the growth was 127% (inactive).

For `NC(=O)c1c(Nc2ccccc2)nn2cc(-c3nc4ccccc4s3)c(N)nc12`, the growth is 97.1% (inactive). For `CC(O)CN(CCO)CCN(CCO)CC(C)O` (centres undefined) the value was 109% (inactive); for `COC(=O)c1ccc2[nH]c(O)c(C(=Nc3ccc(N(C)C(=O)CN4CCN(C)CC4)cc3)c3ccc(OC)cc3)c2c1`, 38.7% (inactive); for `c1ccc(C(=NNc2nc3ccccc3o2)c2ccccn2)nc1`, 21.8% (inactive). As to `COC(=O)C(Cc1cnc[nH]1)N1CC(=O)N2[C@@H](c3ccccc3)SC[C@H]2C1=O` (some centres undefined), the growth is 111% (inactive). For `COC(=O)c1ccc2[nH]c(O)c(C(=Nc3ccc(N(C)C(=O)CN4CCN(C)CC4)cc3)c3ccc4c(c3)OCO4)c2c1` the value was 28.1% (inactive). `Cc1ccc(NCc2cn(-c3ccc(C(=O)O)cc3)nc2-c2ccc(C(=O)O)cc2)cc1`: the growth was 109% (inactive). In the case of `O=C(c1ccccc1)c1ccccc1-c1ccccc1`, the growth was 83.3% (inactive). On to `CCCCCCC(C(=O)OCC)(C(=O)OCC)C1CCCCCC1`, for which the growth was 101% (inactive).

(Values after PubChem BioAssay (NCI).)
